# According to PubChem BioAssay:
# Values without a mark were called inactive. Some of the results follow. Calls of active or inactive are those of the source.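 How the source made its calls, unless noted: active means average inhibition above a cutoff equal to the mean inhibition of all tested compounds plus one SD (cut at about 70% in these data); inactive means the rest.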
# What was measured:
# [1] = target: Photoreceptor-specific nuclear receptor (Homo sapiens) (UniProt Q9Y5X4); assay: retest of NR2E3-NCOR disrupting agonists – cell-based, luminescence, CHO-S two-hybrid, confirmation (AID 624378); settings: CHO-S mammalian two-hybrid NR2E3-NCOR, luciferase luminescence; at 3.98 µM; hits give high values;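 further: 0% = DMSO in NR2E3 cells and 100% = DMSO in cells lacking NR2E3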
# [2] = nonselective effects on VP16 transactivation – cell-based, luminescence, CHO-S, high throughput, counter-screen for NR2E3 agonist project, confirmation (AID 624379;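 active means mean inhibition above a cutoff equal to the average over all tested compounds plus one standard deviation, cut at about 70% in these data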;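 further: 0% = DMSO with VP16-transfected cells and 100% = DMSO with cells lacking VP16; higher means less reporter light so more repression of VP16 activity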); settings: CHO-S GAL4-VP16 luciferase reporter, at 3.98 µM, hits give high values
# [3] = VP16-driven transactivation reporter suppression – cell-based, luminescence, HEK293, counter-screen for COUP-TFII antagonist project (AID 687007; in the data active means inhibition above about 13%); settings: HEK293 Gal4-VP16 luciferase reporter, at 8.5 µM, hits give high values
# [4] = target: COUP transcription factor 2 (Homo sapiens) (UniProt P24468); assay: retest of COUP-TFII reporter suppressors – cell-based, luciferase reporter, HEK293, triplicate, confirmation (AID 687008;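 active means mean inhibition over three repeats above a set limit taken from the earlier primary screen, cut at about 38% in these data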;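 further: 100% = cells given the luciferase reporter alone without the COUP-TF2 vector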); settings: HEK293 NGFI-A luciferase reporter, luminescence; at 8.5 µM; hits give high values
# [5] = reduced OD of V66 E. coli with T4 gene 2 phage – absorbance, RecBCD inhibitor project, confirmation (AID 651982;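 active means mean inhibition over triplicates exceeding the hit threshold derived in the original primary screen, cut at about 11% in these data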); settings: E. coli V66 + T4 2- phage, growth OD; at 11.9 µM; hits give high values
# [6] = bacterial growth inhibition – absorbance, high throughput, counter-screen for RecBCD inhibitor project (AID 651983; in the data active means inhibition above about 20%;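 further: E. coli strain V66 grown with compound alone and no phage infection; 0% = bacteria with DMSO vehicle only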); settings: E. coli viability, absorbance (OD) growth; at 11.9 µM; hits give high values
# [7] = reduced optical density, T4-challenged addAB+ bacteria – absorbance, E. coli V3065, T4 phage, counter-screen for RecBCD inhibitor project, confirmation (AID 651984;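 active means mean inhibition above the solvent-only control wells' mean plus 3 SD, cut at about 22% in these data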;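 further: higher means less bacterial growth from phage killing when AddAB is blocked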); settings: E. coli expressing H. pylori AddAB + T4 phage, OD growth; at 11.9 µM; hits give high values; gene 2 mutant T4, recBCD-deleted host
# [8] = StAR promoter reporter inhibitors, counter-screen for LRH-1 inverse agonist project, cell-based, luminescence, high throughput (AID 651611; in the data active means inhibition above about 28%); settings: StAR promoter luciferase reporter counterscreen, at 3.6 µM, hits give high values
# [9] = target: Nuclear receptor subfamily 5 group A member 2 (Homo sapiens) (UniProt O00482); assay: NR5A2 activity suppression in reporter cells – cell-based, luminescence, confirmation (AID 651613; in the data active means inhibition above about 42%;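 further: HEK293T cells co-transfected with LRH-1 and StAR promoter luciferase reporter; 0% = vehicle wells and 100% = parental cells lacking receptor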); settings: cell-based LRH-1 luciferase reporter, inverse agonism; at 3.6 µM; hits give high values
# [10] = target: Steroidogenic factor 1 (Homo sapiens) (UniProt Q13285); assay: inverse agonism at SF1 nuclear receptor – cell-based, luminescence, high throughput, counter-screen for LRH-1 inverse agonist project (AID 651614; in the data active means inhibition above about 44%;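 further: cells cotransfected with StAR promoter reporter and SF1 expression vector; 0% = vehicle on cells with receptor and 100% = vehicle on cells lacking receptor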); settings: cell-based SF1 luciferase reporter, at 3.6 µM, hits give high values
# [11] = compounds suppressing VP16-driven luciferase signal – cell-based, luminescence, high throughput, counter-screen for LRH-1 inverse agonist project (AID 651615; in the data active means inhibition above about 33%); settings: Gal4-VP16 luciferase reporter cells, at 3.6 µM, hits give high values
# [12] = test system: transactivating tegument protein VP16 (Human herpesvirus 1); assay: compounds suppressing VP16-driven luciferase signal – cell-based, luminescence, single concentration, counter-screen for SRC2 inhibitor project (AID 652007; in the data active means inhibition above about 36%); settings: cell-based VP16 transactivation luciferase reporter, at 8.9 µM, hits give high values
# [13] = target: Nuclear receptor coactivator 2 (Homo sapiens) (UniProt Q15596); assay: inhibition of GAL4-SRC2 driven luciferase expression – cell-based, luminescence, HEK293, triplicate, confirmation (AID 652008;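 active means mean inhibition above 46.5%, the solvent-only control mean plus 3 SD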;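 further: 0% = DMSO-treated cells and 100% = Gossypol at 36 µM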); settings: HEK293 GAL4-SRC2 luciferase reporter, at 8.9 µM, hits give high values
# Chain of Nuclear receptor coactivator 2 (Homo sapiens) (Q15596 whole entry, looked up, the tested form may be a part): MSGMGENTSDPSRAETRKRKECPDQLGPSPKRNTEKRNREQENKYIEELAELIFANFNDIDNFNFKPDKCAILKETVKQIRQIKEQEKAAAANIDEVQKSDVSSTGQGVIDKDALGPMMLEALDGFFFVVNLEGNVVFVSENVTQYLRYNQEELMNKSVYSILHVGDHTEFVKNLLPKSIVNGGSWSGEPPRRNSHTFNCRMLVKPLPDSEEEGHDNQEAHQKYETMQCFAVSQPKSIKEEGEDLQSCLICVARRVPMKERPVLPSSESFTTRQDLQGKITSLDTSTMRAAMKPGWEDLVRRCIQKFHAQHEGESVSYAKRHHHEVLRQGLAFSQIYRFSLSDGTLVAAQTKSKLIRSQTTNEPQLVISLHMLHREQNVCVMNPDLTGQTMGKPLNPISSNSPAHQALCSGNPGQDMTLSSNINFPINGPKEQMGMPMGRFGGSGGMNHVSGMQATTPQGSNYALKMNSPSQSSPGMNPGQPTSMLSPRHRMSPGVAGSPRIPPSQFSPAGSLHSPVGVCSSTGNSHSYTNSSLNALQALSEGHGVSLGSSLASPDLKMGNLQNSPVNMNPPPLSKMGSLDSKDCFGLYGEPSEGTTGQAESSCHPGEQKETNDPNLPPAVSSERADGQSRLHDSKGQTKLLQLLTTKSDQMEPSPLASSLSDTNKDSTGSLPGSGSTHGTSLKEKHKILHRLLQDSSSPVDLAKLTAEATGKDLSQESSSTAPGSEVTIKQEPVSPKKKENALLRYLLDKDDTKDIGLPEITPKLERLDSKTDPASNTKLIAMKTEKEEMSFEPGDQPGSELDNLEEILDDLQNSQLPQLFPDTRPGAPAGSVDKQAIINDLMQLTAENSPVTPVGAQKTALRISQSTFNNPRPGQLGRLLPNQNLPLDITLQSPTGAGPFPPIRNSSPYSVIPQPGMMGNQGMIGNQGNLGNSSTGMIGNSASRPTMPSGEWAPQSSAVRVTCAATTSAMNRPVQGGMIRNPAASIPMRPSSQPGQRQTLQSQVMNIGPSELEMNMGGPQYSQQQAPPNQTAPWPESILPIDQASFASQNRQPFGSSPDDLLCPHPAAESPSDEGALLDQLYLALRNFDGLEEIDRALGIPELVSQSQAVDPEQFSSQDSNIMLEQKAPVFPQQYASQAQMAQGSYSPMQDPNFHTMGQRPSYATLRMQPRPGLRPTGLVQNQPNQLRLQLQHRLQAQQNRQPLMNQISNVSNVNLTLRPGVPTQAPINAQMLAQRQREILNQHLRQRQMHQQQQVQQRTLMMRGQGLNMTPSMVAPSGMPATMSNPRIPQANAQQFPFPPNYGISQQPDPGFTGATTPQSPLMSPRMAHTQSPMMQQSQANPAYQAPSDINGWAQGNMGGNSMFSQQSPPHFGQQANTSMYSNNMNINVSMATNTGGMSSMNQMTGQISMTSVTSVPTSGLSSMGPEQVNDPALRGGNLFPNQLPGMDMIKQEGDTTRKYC
# Chain of Photoreceptor-specific nuclear receptor (Homo sapiens) (Q9Y5X4 whole entry, looked up, the tested form may be a part): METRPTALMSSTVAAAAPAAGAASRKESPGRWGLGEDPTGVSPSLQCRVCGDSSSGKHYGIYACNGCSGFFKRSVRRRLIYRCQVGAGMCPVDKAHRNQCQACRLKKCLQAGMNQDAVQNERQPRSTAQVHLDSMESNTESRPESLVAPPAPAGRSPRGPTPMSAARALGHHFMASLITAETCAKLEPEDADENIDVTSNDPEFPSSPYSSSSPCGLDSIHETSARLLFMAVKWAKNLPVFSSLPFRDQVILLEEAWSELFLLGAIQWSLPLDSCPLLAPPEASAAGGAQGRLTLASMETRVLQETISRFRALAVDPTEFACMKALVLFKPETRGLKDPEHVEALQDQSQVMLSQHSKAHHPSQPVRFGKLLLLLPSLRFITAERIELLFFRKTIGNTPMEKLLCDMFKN
# Chain of Nuclear receptor subfamily 5 group A member 2 (Homo sapiens) (O00482 whole entry, looked up): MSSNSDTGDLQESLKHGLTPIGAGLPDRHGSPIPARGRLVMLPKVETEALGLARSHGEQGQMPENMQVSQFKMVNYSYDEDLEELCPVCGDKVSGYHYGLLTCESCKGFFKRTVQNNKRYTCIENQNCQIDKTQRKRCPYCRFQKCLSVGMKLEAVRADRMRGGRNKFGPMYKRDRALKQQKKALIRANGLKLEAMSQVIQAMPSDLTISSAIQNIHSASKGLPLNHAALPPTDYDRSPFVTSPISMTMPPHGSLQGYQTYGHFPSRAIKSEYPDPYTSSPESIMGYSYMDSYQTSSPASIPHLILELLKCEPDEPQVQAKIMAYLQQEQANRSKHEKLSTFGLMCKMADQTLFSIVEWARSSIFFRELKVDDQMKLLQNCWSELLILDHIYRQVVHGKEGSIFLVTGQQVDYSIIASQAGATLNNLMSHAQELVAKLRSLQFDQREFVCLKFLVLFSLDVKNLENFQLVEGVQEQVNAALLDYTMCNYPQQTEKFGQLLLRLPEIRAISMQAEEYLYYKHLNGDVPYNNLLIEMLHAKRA
# Chain of COUP transcription factor 2 (Homo sapiens) (P24468 whole entry, looked up): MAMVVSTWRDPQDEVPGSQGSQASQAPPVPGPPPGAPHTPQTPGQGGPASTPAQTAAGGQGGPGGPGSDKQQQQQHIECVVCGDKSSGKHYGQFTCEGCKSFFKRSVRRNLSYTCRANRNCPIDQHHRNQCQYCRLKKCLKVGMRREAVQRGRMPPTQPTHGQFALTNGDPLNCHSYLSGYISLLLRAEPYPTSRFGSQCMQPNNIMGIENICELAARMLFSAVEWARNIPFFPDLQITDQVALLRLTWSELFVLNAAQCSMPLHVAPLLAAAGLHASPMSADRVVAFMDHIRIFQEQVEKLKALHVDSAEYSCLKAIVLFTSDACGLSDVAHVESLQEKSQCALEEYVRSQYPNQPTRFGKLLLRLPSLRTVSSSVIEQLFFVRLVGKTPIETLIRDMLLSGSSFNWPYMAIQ
# Chain of Steroidogenic factor 1 (Homo sapiens) (Q13285 whole entry, looked up, the tested form may be a part): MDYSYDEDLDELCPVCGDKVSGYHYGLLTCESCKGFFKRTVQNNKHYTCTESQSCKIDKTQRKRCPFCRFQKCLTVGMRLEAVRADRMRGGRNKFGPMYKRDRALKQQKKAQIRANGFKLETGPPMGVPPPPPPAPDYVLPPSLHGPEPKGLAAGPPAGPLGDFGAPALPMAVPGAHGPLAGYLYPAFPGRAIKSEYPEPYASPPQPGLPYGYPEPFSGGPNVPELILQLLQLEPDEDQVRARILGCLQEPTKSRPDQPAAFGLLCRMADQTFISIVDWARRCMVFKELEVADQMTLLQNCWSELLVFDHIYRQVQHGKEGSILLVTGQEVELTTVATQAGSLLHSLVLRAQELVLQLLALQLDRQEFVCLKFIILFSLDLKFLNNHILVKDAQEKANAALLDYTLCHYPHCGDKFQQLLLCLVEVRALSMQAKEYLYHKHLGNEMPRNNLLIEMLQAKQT
structure (smiles),measurement,setting,value
COc1cccc(CNc2nc(NCc3ccccc3OC)nc3ccsc23)c1,inhibition,[1],82% (active)
same,inhibition,[2],61.6%
same,inhibition,[3],2.96%
same,inhibition,[4],18.9%
Cc1cc2nc(-c3ccc(Cl)cc3)c(Cc3cccc(F)c3)n2c(C)c1Br,inhibition,[1],36.1%
same,inhibition,[2],-25.9%
COc1cccc(NS(=O)(=O)c2ccc(-c3coc(C)n3)cc2)c1,inhibition,[1],10.9%
same,inhibition,[2],37.3%
O=C(c1ccc(N2CCCC2=O)cc1)N1CCN(c2ccc(C(F)(F)F)cc2[N+](=O)[O-])CC1,inhibition,[1],93.2% (active)
same,inhibition,[2],74.9% (active)
OC(c1ccc(Cl)cc1)c1ncc(-c2ccc(Cl)cc2)[nH]1 (stereo not given),inhibition,[1],79.4% (active)
same,inhibition,[2],58.9%
O=C(/C=C/c1ccc([N+](=O)[O-])o1)NNC(=O)c1ccc(F)cc1,inhibition,[1],83.5% (active)
same,inhibition,[2],18.6%
same,inhibition,[5],27.6% (active)
same,inhibition,[6],44.5% (active)
same,inhibition,[7],104% (active)
O=C(CCC(=O)N1CCN(S(=O)(=O)c2ccc(Cl)cc2)CC1)NCc1cccc(C(F)(F)F)c1,inhibition,[1],93.6% (active)
same,inhibition,[2],81.6% (active)
same,inhibition,[3],7.21%
same,inhibition,[4],53.4% (active)
CN(C(=O)CN1CCN(c2cc(-c3ccc(OCc4ccccc4)cc3)ncn2)CC1)c1ccccc1,inhibition,[1],51.3%
same,inhibition,[2],52.7%
same,inhibition,[8],14.7%
same,inhibition,[9],46.5% (active)
same,inhibition,[10],46.4% (active)
same,inhibition,[11],25.7%
same,inhibition,[3],1.06%
same,inhibition,[4],31.7%
CCc1cc2c(NC3CCCC3)ncnc2s1,inhibition,[1],88.5% (active)
same,inhibition,[2],64%
same,inhibition,[3],5.31%
same,inhibition,[4],29.9%
Cc1nc2c(OCc3cccc(Cl)c3)cccn2c1N(C)CC1CC1,inhibition,[1],1.83%
same,inhibition,[2],19.3%
Oc1ccc(Br)cc1/C=N/Nc1ccccn1,inhibition,[1],99.3% (active)
same,inhibition,[2],61%
Cc1ccc(OCC(=O)c2cc(C)n(Cc3ccco3)c2C)c([N+](=O)[O-])n1,inhibition,[1],67.8%
same,inhibition,[2],52.5%
same,inhibition,[12],23.6%
same,inhibition,[13],37.4%
COc1ccc(CNc2ncnc3ccccc23)cc1,inhibition,[1],82.4% (active)
same,inhibition,[2],75.7% (active)
same,inhibition,[8],11.2%
same,inhibition,[9],63.6% (active)
same,inhibition,[10],55.6% (active)
same,inhibition,[11],62.8% (active)
same,inhibition,[3],0.55%
same,inhibition,[4],47.6% (active)
O=C1C=C(c2ccnc3cc(Cl)ccc23)C[C@@H](c2ccc3c(c2)OCO3)C1,inhibition,[1],91.6% (active)
same,inhibition,[2],76.5% (active)
same,inhibition,[3],2.65%
same,inhibition,[4],44.8% (active)
COc1ccccc1CNc1nc(Nc2ccccc2Cl)c2sccc2n1,inhibition,[1],93.1% (active)
same,inhibition,[2],86.4% (active)
same,inhibition,[3],-3.83%
same,inhibition,[4],29.8%
Cc1cc(C(=O)NC2CCCc3c2cnn3-c2cccc(C)c2C)c(C)o1 (stereo not given),inhibition,[1],72.7% (active)
same,inhibition,[2],69.9%
same,inhibition,[3],-2%
same,inhibition,[4],26.8%
Cc1cccc(N2CCN(C(=O)c3cccc(S(=O)(=O)N4CCc5ccccc5C4)c3)CC2C)c1 (stereo not given),inhibition,[1],52%
same,inhibition,[2],49%
COC(=O)c1ccc(NC(=O)c2ccccc2NS(=O)(=O)c2ccccc2)cc1,inhibition,[1],77.4% (active)
same,inhibition,[2],57.7%
COc1ccccc1-n1nnnc1S(=O)(=O)Cc1ccc(Cl)cc1,inhibition,[1],10.2%
same,inhibition,[2],19%
same,inhibition,[8],41.7% (active)
same,inhibition,[9],51.6% (active)
same,inhibition,[10],40.4%
same,inhibition,[11],34.2% (active)
O=C(Nc1nnc(-c2ccccc2)o1)c1cc(-c2cccs2)nc2ccccc12,inhibition,[1],98.3% (active)
same,inhibition,[2],12.6%
CCOc1ccc(S(=O)(=O)N2CCCCCC2)c2ccccc12,inhibition,[1],50.4%
same,inhibition,[2],-4.92%
COC(=O)c1c(NC(=O)c2ccc([N+](=O)[O-])o2)sc2c1CCN(C(C)C)C2,inhibition,[8],28% (active)
same,inhibition,[9],45.3% (active)
same,inhibition,[10],44.1% (active)
same,inhibition,[11],0.53%
Oc1cccc(Nc2nc(N3CCOCC3)nc(N3CCOCC3)n2)c1,inhibition,[8],24.7%
same,inhibition,[9],45% (active)
same,inhibition,[10],21.6%
same,inhibition,[11],21%
O=C(NCCCNc1ccc([N+](=O)[O-])cc1)C(F)(F)F,inhibition,[8],9.72%
same,inhibition,[9],54.9% (active)
same,inhibition,[10],52.4% (active)
same,inhibition,[11],-18.2%
O=C1CC(c2ccc3c(c2)OCCO3)Oc2ccc([N+](=O)[O-])cc21 (stereo not given),inhibition,[8],14.5%
same,inhibition,[9],-49.9%
same,inhibition,[10],-37%
same,inhibition,[11],-35.3%
COc1ccc(S(=O)(=O)N2CCN(CC(=O)Nc3ccc(C)c(F)c3)CC2)cc1,inhibition,[8],17.5%
same,inhibition,[9],58.6% (active)
same,inhibition,[10],51.9% (active)
same,inhibition,[11],-4.75%
